Shown is part of a subset that was picked to be rich in hits.
CRE-bla Fsk: CRE-bla signaling modulation under forskolin stimulation | CHO CRE-bla reporter (cAMP response element driving beta-lactamase), forskolin EC10, beta-lactamase ratio | Potency, µM (titrated, usually from 38.2 µM), hits mostly activators | 71,000 compounds, 2.5% hits; active means well fitted activation curve with a large enough effect in the signal ratio, with a control signal flat, not every such curve was filed as active; inconclusive means small, poorly fitted or top-dose-only effect, or effect the other way, or a change in a side signal; the % refers to the signal ratio
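AC50 values, positive or negative, reflect shifts in EC10 NKH 477-induced CRE-bla reporter activity in CHO cells. Incubation lasted 3 h at 37 °C before CCF4 substrate (2 h, room temperature) and ratiometric 460/530 nm reading.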
GFP derepression: epigenetic GFP locus derepression in mouse cells; mouse C127i GFP locus derepression, cytometry, 30 h; Potency, µM (series often up to 46.1 µM); 68,000 compounds, 0.09% hits; AID 597
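Murine C127i mammary cells carrying a silenced, stably integrated CMV-driven GFP reporter were treated with compound for 30 hours at 37 C. After PBS washes, GFP-positive cells were counted by laser-scanning microplate cytometry.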
ERK AVP block: vasopressin-driven ERK pathway inhibition; Potency, µM (top dose mostly 57.5 µM), usual class: inhibitors; 72,000 compounds, 0.99% hits; HEK293-V1b, vasopressin-stimulated pERK AlphaScreen; further: nearly all actives have a fitted effect of over 55% in size
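qHTS, compounds titrated on V1b-expressing HEK293 cells. Preincubation 30 min at 37C, vasopressin 25 nM for 5 min, lysis 10 min, bead incubation 5 hr at room temperature.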
HBB splice mod: alters splicing of the hemoglobin beta chain. 65,000 compounds, 0.06% hits. HBB splicing reporter cell assay, activation; EGFP reporter with mutant IVS2-654 intron; response scale: normalised to 500 nM splice-correcting PNA. Potency, µM (series often up to 46.1 µM), actives largely listed as activators
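Compounds were applied for 2 days to HeLa EGFP-654 cells, 500/well in Optimem with 2% FCS. The reporter's EGFP is disrupted by mis-splicing of beta-globin intron IVS2-654. Readout: summed well GFP fluorescence from 488 nm laser scanning; reference was 500 nM antisense […] 654 PNA.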
IkB sig inh: suppresses IkB signaling in ABC-DLBCL reporter cells | 110,000 compounds, 0.04% hits | Potency, µM (titrated, usually from 57.1 µM) | AID 445 | ABC-DLBCL IkBa-CBG/CBR dual luciferase ratio, 4 h; response scale: scaled: untreated 0%, proteasome inhibitor 100%; active means well fitted curve in the direction sought with a large enough effect in the signal ratio, not every such curve was filed as active; inconclusive means small, poorly fitted or top-dose-only effect, or a change in a side signal; the % refers to the signal ratio;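 further: the direction sought is a rising ratio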
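Luminescence ratio of IκBα-fused green versus native red beetle luciferase in OCI-Ly3 cells, 4 h post-doxycycline with compound; red signal alone, scaled from basal (0%) to zero light (-100%), flagged nonspecific or cytotoxic effects.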
A number is an active result; ! = not confirmed by another sample; [ ] = another dose, or the depositor's remark. Unless noted, the call rests on the fitted dose curve; in most records, active means well fitted curve in the direction sought with a large enough effect; inconclusive means small, poorly fitted or top-dose-only effect, or another doubt; inactive means no such curve, though single readings can be large; an effect the other way counts as inactive or inconclusive.

For COc1ccc(CNc2oc(-c3cccc4ccccc34)nc2C#N)cc1 the results were CRE-bla Fsk 10µM, GFP derepression inactive, ERK AVP block inactive, HBB splice mod inactive[0.369 µM] and IkB sig inh inactive.
Screening N#CCCn1c(=O)c(-c2ccc(F)cc2)nc2cnc(N3CCOCC3)nc21 returned CRE-bla Fsk 0.4µM, GFP derepression inactive[9.22 µM], ERK AVP block inactive, HBB splice mod inactive and IkB sig inh inactive[11.4 µM].
For CN(C)c1nc(N)c(C(=O)Nc2cccnc2)nc1Cl the results were ERK AVP block inconclusive and HBB splice mod inactive.
For Cc1nc(N)c(C#N)c(-c2ccccc2)c1C the results were CRE-bla Fsk inconclusive, GFP derepression inactive, ERK AVP block inactive, HBB splice mod inactive and IkB sig inh inactive.
Screening C#CCCCO/N=C1/C[C@@H](O)[C@@H](O)[C@@H]2[C@@H]3C(=O)N(c4cccc(Oc5ccccc5)c4)C(=O)[C@H]3CC[C@@H]12 returned ERK AVP block inactive[11.5 µM] and HBB splice mod inactive[9.22 µM].
Clc1cccc(-c2nnc(SCc3nc4ccccc4[nH]3)n2Cc2ccco2)c1 was read as CRE-bla Fsk inconclusive, GFP derepression inactive, ERK AVP block inconclusive, HBB splice mod inactive and IkB sig inh inconclusive.
`O=C(Nc1ccc(Cc2ccncc2)cc1)c1ccc(S(=O)(=O)N2CCOCC2)cc1` gave CRE-bla Fsk inconclusive, GFP derepression inactive, ERK AVP block inactive, HBB splice mod inactive and IkB sig inh inconclusive.
For Cc1ccccc1Cn1nc(C)c(NC(=O)c2cc3nc(-c4ccco4)cc(C(F)(F)F)n3n2)c1C the results were CRE-bla Fsk 2.51µM, GFP derepression inactive, ERK AVP block inactive and IkB sig inh inconclusive.
Screening N#Cc1cccc(-c2cc(NCc3ccccc3)ncn2)c1 returned CRE-bla Fsk inconclusive, GFP derepression inactive[9.22 µM], ERK AVP block 20µM, HBB splice mod inactive and IkB sig inh inactive[11.4 µM].
CSc1ccccc1NC(=O)c1c(C)noc1C was read as CRE-bla Fsk 12.6µM, GFP derepression inactive, ERK AVP block inactive, HBB splice mod inactive and IkB sig inh inactive.
Screening Cc1nc2ccc(Nc3nc4cc(S(=O)(=O)N5CCOCC5)ccc4o3)cc2s1 returned CRE-bla Fsk 13µM, GFP derepression inactive, ERK AVP block inactive, HBB splice mod inactive and IkB sig inh inactive.
COc1cc(-c2nc(-c3ccc(Br)o3)no2)cc(OC)c1OC was read as CRE-bla Fsk 2.5µM, ERK AVP block inactive, HBB splice mod inactive and IkB sig inh inactive.
Screening COc1ccc(-c2noc(-c3ccc(Br)o3)n2)cc1OC returned CRE-bla Fsk inactive, GFP derepression inactive, ERK AVP block inactive, HBB splice mod inactive and IkB sig inh inactive.
`Cc1noc(NS(=O)(=O)c2ccc(NC(=O)COc3ccc(Cl)cc3Cl)cc2)c1C` gave CRE-bla Fsk inconclusive, GFP derepression inactive, ERK AVP block 2.5µM, HBB splice mod inactive[0.0738 µM] and IkB sig inh inactive.
`COc1ccc(C(=O)c2cn[nH]c2-c2cc(Cl)ccc2O)cc1` gave CRE-bla Fsk inconclusive, GFP derepression inactive, ERK AVP block 40µM, HBB splice mod inactive and IkB sig inh inconclusive.
Screening Cc1nc(SCC(=O)NCC2CCCO2)c2oc3ccccc3c2n1 (configuration not stated) returned CRE-bla Fsk 10µM, GFP derepression inactive, ERK AVP block inactive, HBB splice mod inactive[0.369 µM] and IkB sig inh inactive.
For Cc1cc(N2CCOCC2)nc(SCC(=O)c2ccc(Cl)cc2)n1 the results were CRE-bla Fsk 10µM, GFP derepression inactive, ERK AVP block inactive, HBB splice mod inactive and IkB sig inh inactive.
Screening CCCC(=O)NCCc1c2n(c3ccc(OC)cc13)CCCc1ccccc1-2 returned CRE-bla Fsk inactive, GFP derepression inactive, ERK AVP block inconclusive, HBB splice mod inactive and IkB sig inh inactive.
CCc1c2c(nc3c(C(C)C)cccc13)-c1cccc(=O)n1C2 was read as CRE-bla Fsk inconclusive, ERK AVP block inactive and HBB splice mod inactive.
For CCCc1c(OCCCOc2ccc(OCC(=O)O)cc2)ccc(CC=O)c1O the results were CRE-bla Fsk 0.1µM, GFP derepression inactive, ERK AVP block inactive and IkB sig inh inconclusive.
For O=C(c1ccc(CSCc2ccccc2F)o1)N1CCN(c2ccc(N3CCOCC3)nn2)CC1 the results were CRE-bla Fsk inconclusive, ERK AVP block 25µM, HBB splice mod inactive and IkB sig inh inconclusive.
CCCCCCC1=Cc2cc(OC)c(OC)cc2C(CC(=O)/C=C/OC)O1 (configuration not stated) was read as ERK AVP block inactive[11.5 µM] and HBB splice mod inactive[9.22 µM].
For CCc1c(C)c(C#N)c2nc3ccccc3n2c1-n1nc(C)cc1C the results were GFP derepression inactive.
`COC(=O)c1ccccc1-n1cc2c(c1-c1cccc(C)c1)c(=O)n(C)c(=O)n2C` gave IkB sig inh inactive.
`Cc1ccc(CSc2nncn3c2cc2sccc23)cc1` gave IkB sig inh inactive.
`Cc1ccc(C#N)cc1` gave CRE-bla Fsk inactive, ERK AVP block inactive, HBB splice mod inactive and IkB sig inh inactive.
`Cc1ccc(-c2cc(C(=O)Nc3c(C(=O)c4ccc(C)c(F)c4)oc4ccccc34)no2)cc1` gave IkB sig inh inactive.
COc1ccccc1C(=O)Nc1ccc(S(=O)(=O)N2CCOCC2)cc1 was read as CRE-bla Fsk inconclusive, GFP derepression inactive, ERK AVP block inactive, HBB splice mod inactive and IkB sig inh inactive.
COc1cc2nc(=S)n3[nH]c(CCn4nc(C)cc4C)nc3c2cc1OC was read as CRE-bla Fsk inconclusive, GFP derepression 10µM, ERK AVP block inactive, HBB splice mod inactive and IkB sig inh inactive.
`CC(C)(C)c1ccc(S(=O)(=O)/C=C\C#N)cc1` gave CRE-bla Fsk inconclusive, GFP derepression inactive, ERK AVP block 32µM, HBB splice mod inactive and IkB sig inh inconclusive.
Screening CC(=O)c1ccc(N2C(=O)Nc3ccccc3S2(=O)=O)cc1 returned IkB sig inh inactive.
For COc1cc(-c2ccc(N=Nc3ccc4c(S(=O)(=O)O)cc(S(=O)(=O)O)c(N)c4c3O)c(OC)c2)ccc1N=Nc1ccc2c(S(=O)(=O)O)cc(S(=O)(=O)O)c(N)c2c1O the results were CRE-bla Fsk inconclusive, GFP derepression inconclusive, ERK AVP block 16µM, HBB splice mod inactive and IkB sig inh inconclusive.
Cc1cccc2sc(NC(=O)CNS(=O)(=O)c3ccc(Br)s3)nc12 was read as CRE-bla Fsk inconclusive, GFP derepression inactive, ERK AVP block 20µM, HBB splice mod inactive and IkB sig inh inconclusive.
CSc1nnc2n(-c3ccccc3)c(=O)c3c4c(sc3n12)CCC4 was read as CRE-bla Fsk 2.5µM, GFP derepression inactive, ERK AVP block inactive, HBB splice mod inactive and IkB sig inh inactive.
`COc1ccc(O[C@H]2C=C[C@@H](c3ccccc3)O[C@H]2COC(=O)CC/C(C)=N\O[C@@H](C)c2cn([C@H](CO)Cc3ccccc3)nn2)cc1` gave ERK AVP block inactive[11.5 µM] and HBB splice mod inactive[9.22 µM].
COc1cccc(Nc2ncc3nc(C)c(=O)n(Cc4cccs4)c3n2)c1 was read as CRE-bla Fsk inconclusive, GFP derepression inactive[9.22 µM], ERK AVP block inactive, HBB splice mod 16µM and IkB sig inh inactive[11.4 µM].
